Data taken from PubChem BioAssay AID504832 (National Center for Advancing Translational Sciences (NCATS), 2011).
In all, about 310,000 compounds went through this assay and about 18,000 (5.8%) were called active. A call without a number means that no potency is given here. Roughly 22% stayed inconclusive and do not appear here. The sample as a whole holds a higher share of actives than the screen did. Unmarked numbers belong to inactive results. The call rests on the fitted dose curve; in most records, active means well fitted inhibition curve with a large enough effect; inconclusive means small, poorly fitted or top-dose-only effect, or another doubt; inactive means no such curve, though single readings can be large or run the other way.

Test: Primary qHTS for delayed death inhibitors of the malarial parasite plastid, 48 hour incubation
Conditions: P. falciparum luciferase growth in erythrocytes; series mostly up to 28.7 µM
Procedure, shortened: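 In quantitative HTS format, infected erythrocytes bearing luciferase-reporter parasites were treated for a single generation at 37 C. Luminescence after adding detection reagent served as the growth measure.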
Potency means the concentration at half of the fitted maximal effect.

| SMILES | Potency | activity change, negative = inhibition |
| --- | --- | --- |
| COCCCNC(=S)N(CCN(C)C)Cc1cc2cc3c(cc2[nH]c1=O)OCCO3 | inactive |  |
| O=C(CN1CCc2cc3c(cc2C1)OCCCO3)Nc1ccccc1 | inactive |  |
| CCC1=C(OC(=O)N(CC)CC)N2C(=O)OC(=NCC3CC3)[C@]2(C)[C@H]2C1=CC[C@H]1C(=O)N(CC(=O)OC)C(=O)[C@H]12 | inactive |  |
| O=C(N/C(=C\c1ccc([N+](=O)[O-])cc1)C(=O)N1CCOCC1)c1cccc(Br)c1 | inactive |  |
| c1ccc2c(CSCc3nc4ccccc4[nH]3)cccc2c1 | inactive |  |
| CCCCNC(=O)C1CCCN(S(=O)(=O)c2ccc(S(=O)(=O)NCC(C)C)cc2)C1 (stereo not given) | inactive |  |
| Cc1nc(NNC(=O)c2ccccc2)cc(-c2ccccc2)n1 | inactive |  |
| Cc1ccc(C)c(S(=O)(=O)Nc2cccc(-n3cnnn3)c2)c1 | inactive |  |
| COc1ccccc1-c1n[nH]c2c1[C@H](C)CC[C@H]2C(C)C | inactive |  |
| Cc1ccc(S(=O)(=O)N2CCN(C(=O)COC(=O)c3c(C)noc3C)CC2)c(C)c1 | inactive |  |
| COc1ccc(-c2nnc(NC(=O)CS(=O)(=O)c3ccc(Cl)cc3)o2)c(OC)c1 | inactive |  |
| O=C(Nc1cccc(F)c1)NC1CCCc2ccccc21 (stereo not given) | inactive |  |
| CCn1c(SCC(=O)N/N=C/C=C/c2ccccc2[N+](=O)[O-])nnc1-c1ccccc1 | inactive |  |
| CCCc1cc(=O)oc2c(C)c(OCC(=O)Nc3ccccn3)ccc12 | inactive |  |
| O=C(O)c1cc2c(cc1NC(=O)c1c(F)cccc1Cl)OCCCO2 | inactive |  |
| COCCN1C(=O)N[C@@H](c2ccccc2)C(C(=O)OC)=C1C | inactive |  |
| CCOc1ccc(C(=O)NC(=S)Nc2ccc(N3CCOCC3)c(Cl)c2)cc1[N+](=O)[O-] | inactive |  |
| CCC(=O)Nc1ccccc1C(=O)N1CCN(Cc2ccccc2)CC1 | inactive |  |
| COc1ccccc1NC1=NC(c2ccc(Cl)cc2)N=C(N)N1 (stereo not given) | 10.4 µM (active) |  |
| C[C@@H](NC(=O)[C@@H]1Cc2ccccc2CN1)C(=O)NC1CCCC1 | inactive |  |
| COc1ccc(N2C(=O)C(Cc3ccccc3)NC2=S)cc1 (stereo not given) | inactive |  |
| COc1ccc(S(=O)(=O)N2CCN(C(=O)NC3CCCCC3)CC2)cc1 | inactive |  |
| CN(C(=O)COC(=O)CNC(=O)C12CC3CC(CC(C3)C1)C2)c1ccccc1 | inactive |  |
| O=C1C(=O)N(CCCO)C(c2ccccc2)/C1=C(\O)c1ccc(Br)cc1 (stereo not given) | inactive |  |
| COc1cc(C(=O)NCC(=O)N2CC=C(c3ccccc3)CC2)cc(OC)c1OC | inactive |  |

| SMILES | Potency | activity change, negative = inhibition |
| --- | --- | --- |
| Cc1ccc(NC(=O)CSc2sc3c(O)cc(=O)[nH]c3c2C#N)cc1C | inactive |  |
| CC(=O)Nc1ccc(S(=O)(=O)NNC(=O)CCc2ccccc2)cc1 | inactive |  |
| O=C(CN(Cc1ccc(Br)cc1)S(=O)(=O)c1ccccc1)NCc1ccncc1 | inactive |  |
| CN(C)c1ccc(CNC(=O)CN2C(=O)COc3ccc(S(=O)(=O)N4CCCC4)cc32)cc1 | inactive |  |
| CCC(=O)Nc1ccc(S(=O)(=O)Nc2c(NC)c3ccccc3oc2=O)cc1 | inactive |  |
| CC[C@@H]1Cc2cc(O)ccc2C2=C1c1ccc(O)cc1C[C@H]2CC | 11.7 µM (active) |  |
| COc1ccc([C@@H]2[C@@H]3C(=O)N(C(C)(C)C)C(=O)[C@@H]3[C@]3(Cc4ccccc4)C(=O)N(c4cccc(Br)c4)C(=O)N23)cc1 | 2.62 µM (active) |  |
| COc1ccccc1CC(=O)Nc1ccc(S(=O)(=O)N2CCCC2)cc1 | inactive |  |
| COc1ccc(-c2cn[nH]c2-c2ccc(OC)cc2)cc1 | inactive |  |
| C=CCN1CCN(C(=O)CCCc2ccccc2)CC1 | inactive |  |
| O=[N+]([O-])c1cccc(/C([O-])=C(/C(=S)Nc2ccccc2F)[n+]2ccccc2)c1 | inactive |  |
| COc1cc(C(C(=O)NC2CCCC2)N(C(=O)c2ccco2)c2ccccc2C(C)=O)cc(OC)c1OC (stereo not given) | inactive |  |
| COc1cc(/C=N/NC(=O)c2ccoc2C)ccc1OCCN1CCCCC1 | inactive |  |
| O=S(=O)(NCc1ccc(Cl)cc1Cl)c1cccs1 | inactive |  |
| COc1cc(C(=O)NCc2nnc(SCC(=O)c3ccc(Cl)cc3)o2)cc(OC)c1OC | inactive |  |
| Cc1ccc(CCNC(=O)c2ccc3nc4ccccc4c(=O)n3c2)cc1 | inactive |  |
| COc1ccc(CNC(=O)C(c2ccc(O)cc2)N(Cc2ccco2)C(=O)c2snc(C(N)=O)c2N)cc1 (stereo not given) | 13.1 µM (active) |  |
| CCN(CC(=O)NCCc1ccccc1)S(=O)(=O)c1ccccc1 | inactive |  |
| CCCC(c1nnnn1C(C)(C)C)N1CCN(Cc2ccccc2)CC1 (stereo not given) | inactive |  |
| O=C(NCCOc1cccnc1)c1ccc(OC2CCN(Cc3ccccn3)CC2)cc1 | inactive |  |
| Cc1ccc2nc(-c3ccccn3)cc(C(=O)Nc3ccc4c(c3)OCO4)c2c1 | inactive |  |
| O=C(COC(=O)c1cccs1)NCc1cccs1 | inactive |  |
| Cc1cc(C)cc(C(=O)N(CCc2ccccc2)C2=CC3CCC(C2)N3C)c1 (stereo not given) | 11.7 µM (active) |  |
| COc1ccc2c(C)c(CCC(=O)NC3CC3)c(=O)oc2c1C | inactive |  |
| Cc1cc2oc(=O)cc(CN3CCN(Cc4ccccc4)CC3)c2cc1C | inactive |  |

| SMILES | Potency | activity change, negative = inhibition |
| --- | --- | --- |
| COCCNC(=O)c1ccc(S(=O)(=O)c2ccc(Cl)cc2)c(NC(C)=O)c1 |  | 0.449% [at 0.00184 µM] |
| CC(=O)c1ccc(NC(=O)C2CCCN2S(=O)(=O)c2cccs2)cc1 (stereo not given) | inactive |  |
| CC(=O)N1CCc2cc(S(=O)(=O)NC3CCCCC3)ccc21 | inactive |  |
| CC(C)C1N=C2c3ccccc3N=C(SCC(=O)c3ccc(O)c(O)c3)N2C1=O (stereo not given) | 11.7 µM (active) |  |
| CC[N+](C)(CC)CCC[n+]1c(-c2ccccc2)c2cc(N)ccc2c2ccc(N)cc21 | 1.85 µM (active) |  |
| CCCc1ccc(OCCNC(=O)c2ccccc2Br)cc1 | inactive |  |
| Cc1csc(NC(=O)C2=COCCO2)n1 | inactive |  |
| COc1ccc(N=Nc2c(-c3ccc(OC)cc3)[nH]oc2=O)cc1 | inactive |  |
| CCCCN(C(=O)CCNC(=O)NC12CC3CC(CC(C3)C1)C2)c1c(N)n(CCCC)c(=O)[nH]c1=O | 13.1 µM (active) |  |
| COc1ccc(-c2cc(C(=O)N(C)CC(=O)Nc3ccccc3Cl)c3ccccc3n2)cc1OC | 13.1 µM (active) |  |
| Cc1ccc(NS(=O)(=O)c2ccc(-c3ccc(=O)[nH]n3)o2)c(C)c1 | inactive |  |
| O=C(NNC(=S)NCc1ccccc1)c1ccc(OC(F)F)cc1 | inactive |  |
| CCc1ccccc1S(=O)(=O)Cc1ccc(C(=O)NCCc2ccccc2)o1 | inactive |  |
| COc1ccc(Cl)cc1NC(=O)c1oc(C)nc1C | inactive |  |
| COc1cccc(C(=O)Nc2nnc(S(=O)(=O)N3CCOCC3)s2)c1 | inactive |  |
| Cc1ccc(C2Nc3ccccc3C(=O)N2CCN2CCNC2=O)cc1 (stereo not given) | inactive |  |
| CCOC(=O)C(C)n1cnc2c(nnn2-c2ccc(F)cc2)c1=O (stereo not given) | inactive |  |
| CC1CN(C(=O)CCC(=O)NC2CCN(Cc3ccccc3)CC2)c2ccccc2O1 (stereo not given) | inactive |  |
| COc1ccc(C(=O)NNC(=O)c2cc(C)[nH]n2)cc1 | inactive |  |
| O=C(CN(Cc1ccccc1)C(=O)CCC(=O)Nc1ccccn1)NCCc1ccccc1 | inactive |  |
| COC(=O)c1c(NC(=O)c2ccc(S(=O)(=O)N3CCOCC3)cc2)sc2c1CCN(C(C)C)C2 | 11.7 µM (active) |  |
| CCN(CCn1cccn1)Cc1cn[nH]c1-c1ccc(OC)cc1F | inactive |  |
| CS(=O)(=O)Nc1cccc(C2=NN(C(=O)c3cccc(F)c3)C(c3cccs3)C2)c1 (stereo not given) | 11.7 µM (active) |  |
| COc1ccc(CN(C(=O)CSc2nnc(-c3ccc(OC)c(OC)c3)o2)c2ccc(F)cc2)cc1 | 9.28 µM (active) |  |
| O=C(NCc1ccc2c(c1)OCO2)C(=O)NCC1OCCN1S(=O)(=O)c1ccc(F)cc1 (stereo not given) | inactive |  |

| SMILES | Potency | activity change, negative = inhibition |
| --- | --- | --- |
| NC(=O)COC(=O)c1ccc2c(c1)C(=O)N(Cc1ccco1)C2=O | inactive |  |
| O=C(CN1C(=O)c2ccccc2S1(=O)=O)NC1CCCCC1 | inactive |  |
| Cc1cccc(NC(=O)C2CCCN(C(=O)Nc3ccc(F)cc3)C2)c1C (stereo not given) | inactive |  |
| COc1cccc(NC(=O)CSc2nnc(Cc3ccc(OC)c(OC)c3)o2)c1 | inactive |  |
| Cc1ccccc1Nc1nc(-c2cccnc2)cs1 | inactive |  |
| Cc1cccc(C)c1NC(=O)CNC(=O)c1c(C)nn(-c2ccccc2)c1C | inactive |  |
| Cc1ccnc(N2CCCC(C(=O)NC3CC3)C2)n1 (stereo not given) | inactive |  |
| Cc1nc2ccccc2c(=O)n1Cc1ccc([N+](=O)[O-])cc1 | inactive |  |
| Oc1cccc(/C=N/Nc2ccc(Cl)nn2)c1O | 0.415 µM (active) |  |
| CC(Oc1ccccc1)C(=O)Nc1oc(-c2ccco2)c(-c2ccco2)c1C#N (stereo not given) | inactive |  |
| CC(C)Oc1ccc(CCC(=O)NNC(=S)NCc2ccccc2)cc1 | 1.65 µM (active) |  |
| CCOC(=O)c1cc(Sc2ccccc2N)cc(C(=O)OCC)n1 | 0.147 µM (active) |  |
| COc1ccc(CNC(=O)CN2CCC(n3nnc4cc(F)ccc43)CC2)cc1 | inactive |  |
| CCCC1=Nc2cc(C(=O)NCc3ccco3)ccc2Sc2ccccc21 | 4.65 µM (active) |  |
| COC(=O)c1ccc(COc2ccc(C#N)cc2)o1 | inactive |  |
| CCCCNC(=O)C1(O)c2ccccc2NC(=O)N1c1ccc(Cl)cc1 (stereo not given) | inactive |  |
| COC(=O)c1ccc(Cc2ccccc2)o1 | inactive |  |
| O=C(c1ccc(OC2CCN(C/C=C/c3ccc(F)cc3)CC2)cc1)N1CCCCC1 | 11.7 µM (active) |  |
| CCOc1cccc(-c2nnc(SCC(=O)NC3CC3)n2C)c1 | inactive |  |
| Cc1ccc(S(=O)(=O)N2CCN(C(=O)COC(=O)c3c(C)cc(C)cc3C)CC2)c(C)c1 | 14.7 µM (active) |  |
| CC(Sc1nncn1C)C(=O)Nc1cc(C(F)(F)F)ccc1N1CCOCC1 (stereo not given) | inactive |  |
| CCC(C)(C)n1nnnc1CN1CCN(c2nc3ccc(C)cc3cc2C#N)CC1 | inactive |  |
| CCN(CC(=O)Nc1ccc2c(c1)OCO2)S(=O)(=O)c1ccccc1 | inactive |  |
| CCC(=O)NC(=S)Nc1ccc(NC(=O)c2ccco2)c(Cl)c1 | inactive |  |
| Cc1cccc(NC(=O)c2ccc([N+](=O)[O-])o2)c1 | 13.1 µM (active) |  |
